Experimental data: PubChem BioAssay
Activity calls are given as the source filed them. Unless noted, no rule for the calls is given here.

How the values were obtained:
[1] = anti-His antibody binders, primary screen, artefact control for SMM control protein annotation, biochemical, small-molecule microarray, 635 nm fluorescence (AID 1128); details: anti-His Alexa647 antibody binding, higher = more signal;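 also: score merges feature fluorescence with signal-to-noise for each printed compound spot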
[2] = system: Human papillomavirus type 1a E7 protein (residues 1-88); assay: HPV1a E7 small-molecule binders, primary screen, biochemical, small-molecule microarray, residues 1-88, 635 nm (AID 1129); details: small-molecule microarray binding, fluorescence 635 nm; higher = more signal
[3] = biological target: Focal adhesion kinase 1 (Homo sapiens) (UniProt Q05397); assay: small-molecule microarray binders of FAK, primary screen, biochemical, 635/667 nm fluorescence, BSA, DTT (AID 1130); details: PTK2 binding, 635 nm fluorescence, higher = more signal;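 also: composite of spot emission at 667 nm and signal to noise over triplicate slides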
[4] = system: Fibrinogen (Alexa647-labelled); assay: fibrinogen binders on compound microarrays, profiling panel, artefact control for SMM control-protein annotation, biochemical, small-molecule microarray, 635/667 nm fluorescence (AID 1131); details: fibrinogen-A647 binding fluorescence, higher = more signal;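 also: z-score merges 667 nm fluorescence with per-spot signal-to-noise over triplicate slides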
[5] = biological target: Follistatin (Homo sapiens) (UniProt P19883); assay: follistatin binders on small-molecule microarrays, primary screen, biochemical, small-molecule microarray, 635/667 nm fluorescence (AID 1132); details: FST binding, 635 nm fluorescence, higher = more signal
[6] = biological target: Fibroblast growth factor 2 (Homo sapiens) (UniProt P09038); assay: FGF2 binders on small-molecule microarrays, primary screen, biochemical, small-molecule microarray, 635/667 nm fluorescence (AID 1133); details: small-molecule microarray binding, FGF2, fluorescence 635/667; higher = more signal
[7] = mitochondrial membrane potential change in A549 cells, profiling panel, cell-based, JC-1 fluorescence, basal, 24 h, 100 nL (AID 1138); details: higher = more signal;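 also: A549 lung adenocarcinoma cells under basal conditions with no added stimulus; test concentration not given here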
Lefty1 = Lefty1 binders on small-molecule microarrays, primary screen, biochemical, small-molecule microarray, 635/667 nm fluorescence (AID 1139); details: small-molecule microarray binding, fluorescence 635/667; higher = more signal
[8] = system: wheat germ agglutinin (Triticum aestivum), Alexa647-labelled; assay: wheat germ agglutinin binders on compound microarrays, profiling panel, artefact control for SMM control-protein annotation, biochemical, small-molecule microarray, 635/667 nm fluorescence (AID 1140); details: WGA-A647 binding, 635 nm fluorescence, higher = more signal;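 also: score merges 667 nm feature emission with signal to noise over triplicate slides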
[9] = biological target: Luciferin 4-monooxygenase (Photinus pyralis) (UniProt P08659); assay: firefly luciferase enzyme inhibitors, primary screen, biochemical, luminescence, purified enzyme, 2006 set (AID 1141); details: SteadyGlo luminescence, 30 min; higher = more signal, called active from +8 up or from −8 down unless noted;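 also: cell-free assay with purified firefly luciferase at 100 ng per well in PBS; test concentration not given here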
[10] = system: Wnt5a (protein binding on small-molecule microarray); assay: Wnt5a binders on small-molecule microarray, primary screen, biophysical, 635/667 nm fluorescence (AID 1142); details: 635 nm fluorescence, higher = more signal;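 also: fluorescence read at 667 nm with signal to noise per printed feature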
[11] = cell viability in Huh7 cells, primary screen, cytotoxicity control for HCV replication inhibitor project, CellTiter-Glo luminescence, basal, 48 h (AID 1143); details: Huh7 HCV replicon, CellTiter-Glo luminescence, 48 h, higher = more signal, called active from +8 up or from −8 down unless noted;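 also: Huh7 hepatoma cells carrying a hepatitis C replication reporter with no stimulus; test concentration not given here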
[12] = P. aeruginosa biofilm formation inhibitors, primary screen, PAO1 strain, BacTiter-Glo luminescence, LB-PBS (AID 1144); details: 12 h, higher = more signal
[13] = CREB reporter modulators without forskolin, primary screen, cell-based, PC12, CRE-LacZ reporter, unstimulated (AID 1145); details: no forskolin, luminescence, 4.5 h; higher = more signal, called active from +8 up or from −8 down unless noted
[14] = CREB reporter modulators under forskolin, primary screen, cell-based, PC12, CRE-LacZ reporter, forskolin-stimulated (AID 1146); details: luminescence, 4.5 h; higher = more signal, called active from +8 up or from −8 down unless noted;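 also: PC12 cells with 6xCRE LacZ reporter stimulated by forskolin 10 µM; beta-galactosidase reporter signal reflecting CREB driven transcription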
[15] = biological target: Streptavidin (Streptomyces avidinii) (UniProt P22629); assay: streptavidin binders on small-molecule microarray, primary screen, artefact control for SMM compound annotation, biophysical, 635/667 nm fluorescence (AID 1147); details: streptavidin binding, higher = more signal;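 also: signal reflects streptavidin binding to arrayed compounds as a control protein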
[16] = small-molecule binders of probe aInhba, primary screen, biochemical, small-molecule microarray, 635/667 nm fluorescence (AID 1148); details: higher = more signal; small-molecule microarray, probe aInhba, fluorescence unless noted;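 also: score merges 667nm spot fluorescence with signal-to-noise for antibody binding to printed compounds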
Torsin-1A (Homo sapiens) [17] = biological target: Torsin-1A (Homo sapiens) (UniProt O14656); assay: torsin A binders from cell lysate, primary screen, small-molecule microarray, wild-type, 635/667 nm (AID 1149); details: COS7 hTOR1A-WT lysate, 635 nm fluorescence, higher = more signal
Torsin-1A (Homo sapiens) [18] = biological target: Torsin-1A (Homo sapiens) (UniProt O14656); assay: small-molecule binders of mutant TOR1A in lysate, primary screen, cell lysate, small-molecule microarray, COS7 lysate, 635/667 nm fluorescence (AID 1150); details: COS7 hTOR1A mutant lysate, 635 nm fluorescence, higher = more signal;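 also: score pools 667 nm emission and signal to noise measuring lysate protein binding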
[19] = system: Sonic hedgehog protein (Shh); assay: small-molecule binders of Shh protein, primary screen, biochemical, small-molecule microarray, 635/667 nm fluorescence (AID 1151); details: small-molecule microarray binding, 635 nm fluorescence; higher = more signal;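 also: Shh protein binding to compounds spotted on small-molecule microarray slides; score combines spot fluorescence intensity with signal-to-noise across triplicate slides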

Sequence of Focal adhesion kinase 1 (Homo sapiens) (Q05397 whole entry, looked up): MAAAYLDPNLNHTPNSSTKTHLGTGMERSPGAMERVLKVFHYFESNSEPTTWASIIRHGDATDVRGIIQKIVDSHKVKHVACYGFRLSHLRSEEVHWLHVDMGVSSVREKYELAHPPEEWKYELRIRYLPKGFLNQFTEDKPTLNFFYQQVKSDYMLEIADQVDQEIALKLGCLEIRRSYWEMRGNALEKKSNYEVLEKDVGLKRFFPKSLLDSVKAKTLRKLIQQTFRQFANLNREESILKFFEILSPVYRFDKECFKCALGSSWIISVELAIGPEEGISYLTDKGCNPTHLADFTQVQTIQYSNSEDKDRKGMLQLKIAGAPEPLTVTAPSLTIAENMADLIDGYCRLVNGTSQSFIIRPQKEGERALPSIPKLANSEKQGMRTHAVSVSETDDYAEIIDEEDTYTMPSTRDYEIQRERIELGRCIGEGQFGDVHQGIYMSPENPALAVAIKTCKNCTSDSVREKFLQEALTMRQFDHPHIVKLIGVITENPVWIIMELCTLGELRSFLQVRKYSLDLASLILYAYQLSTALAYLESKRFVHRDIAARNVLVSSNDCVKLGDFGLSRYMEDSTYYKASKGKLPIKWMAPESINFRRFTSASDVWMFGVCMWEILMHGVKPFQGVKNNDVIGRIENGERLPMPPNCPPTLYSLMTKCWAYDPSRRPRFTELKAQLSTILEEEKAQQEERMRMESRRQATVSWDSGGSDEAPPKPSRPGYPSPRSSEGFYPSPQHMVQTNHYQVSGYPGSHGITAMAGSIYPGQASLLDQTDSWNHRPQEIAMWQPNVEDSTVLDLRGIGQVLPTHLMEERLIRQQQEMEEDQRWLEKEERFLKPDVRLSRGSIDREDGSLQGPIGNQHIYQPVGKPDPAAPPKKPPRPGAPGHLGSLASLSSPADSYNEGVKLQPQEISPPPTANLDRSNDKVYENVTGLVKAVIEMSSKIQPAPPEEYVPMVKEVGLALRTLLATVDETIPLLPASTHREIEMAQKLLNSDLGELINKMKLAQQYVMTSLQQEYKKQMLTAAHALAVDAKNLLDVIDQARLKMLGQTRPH
Sequence of Streptavidin (Streptomyces avidinii) (P22629 whole entry, looked up): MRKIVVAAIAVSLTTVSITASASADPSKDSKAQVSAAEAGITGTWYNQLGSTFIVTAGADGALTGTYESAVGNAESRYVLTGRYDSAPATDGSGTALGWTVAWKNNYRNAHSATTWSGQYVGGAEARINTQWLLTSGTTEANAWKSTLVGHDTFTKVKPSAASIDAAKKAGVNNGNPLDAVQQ
Sequence of Fibroblast growth factor 2 (Homo sapiens) (P09038 whole entry, looked up): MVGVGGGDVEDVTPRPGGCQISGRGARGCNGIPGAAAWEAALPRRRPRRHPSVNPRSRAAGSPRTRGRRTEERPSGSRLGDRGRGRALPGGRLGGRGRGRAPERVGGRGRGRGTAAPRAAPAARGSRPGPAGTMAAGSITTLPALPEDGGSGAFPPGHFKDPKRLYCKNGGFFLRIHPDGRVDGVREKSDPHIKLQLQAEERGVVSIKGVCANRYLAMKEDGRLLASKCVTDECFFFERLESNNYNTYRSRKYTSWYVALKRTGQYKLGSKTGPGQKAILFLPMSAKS
Sequence of Torsin-1A (Homo sapiens) (O14656 whole entry, looked up): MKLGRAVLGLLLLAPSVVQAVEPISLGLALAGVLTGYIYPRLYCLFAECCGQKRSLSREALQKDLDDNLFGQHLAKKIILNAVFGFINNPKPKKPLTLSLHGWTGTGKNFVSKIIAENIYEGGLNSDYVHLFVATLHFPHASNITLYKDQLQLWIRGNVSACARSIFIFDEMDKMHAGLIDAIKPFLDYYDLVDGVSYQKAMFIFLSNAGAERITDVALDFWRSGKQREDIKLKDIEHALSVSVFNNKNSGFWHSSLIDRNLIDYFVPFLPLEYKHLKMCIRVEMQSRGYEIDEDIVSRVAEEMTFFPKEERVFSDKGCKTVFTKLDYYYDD
Sequence of Luciferin 4-monooxygenase (Photinus pyralis) (P08659 whole entry, looked up): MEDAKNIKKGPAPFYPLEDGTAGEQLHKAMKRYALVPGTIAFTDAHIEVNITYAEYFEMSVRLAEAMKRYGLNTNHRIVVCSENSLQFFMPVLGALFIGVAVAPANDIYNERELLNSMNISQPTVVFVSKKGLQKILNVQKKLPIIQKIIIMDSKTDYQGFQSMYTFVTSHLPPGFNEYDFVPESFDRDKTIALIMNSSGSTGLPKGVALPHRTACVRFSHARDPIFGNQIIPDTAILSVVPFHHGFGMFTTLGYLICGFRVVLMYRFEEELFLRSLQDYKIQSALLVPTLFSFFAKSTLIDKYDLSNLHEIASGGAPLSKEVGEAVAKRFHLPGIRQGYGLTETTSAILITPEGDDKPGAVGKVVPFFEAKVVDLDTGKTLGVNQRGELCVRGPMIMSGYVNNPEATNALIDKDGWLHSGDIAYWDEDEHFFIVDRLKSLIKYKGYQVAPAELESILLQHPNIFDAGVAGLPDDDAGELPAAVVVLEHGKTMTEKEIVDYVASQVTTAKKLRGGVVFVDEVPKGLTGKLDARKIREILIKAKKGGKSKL
Sequence of Follistatin (Homo sapiens) (P19883 whole entry, looked up): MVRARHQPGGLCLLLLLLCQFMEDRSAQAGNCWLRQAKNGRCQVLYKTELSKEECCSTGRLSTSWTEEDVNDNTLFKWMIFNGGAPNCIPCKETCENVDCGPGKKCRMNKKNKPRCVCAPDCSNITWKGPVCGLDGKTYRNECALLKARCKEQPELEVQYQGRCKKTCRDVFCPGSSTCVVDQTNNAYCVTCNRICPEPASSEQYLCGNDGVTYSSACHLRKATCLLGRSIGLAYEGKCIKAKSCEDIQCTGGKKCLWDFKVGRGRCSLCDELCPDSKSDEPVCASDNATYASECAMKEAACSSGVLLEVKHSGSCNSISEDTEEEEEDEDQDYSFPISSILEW

SMILES | composite z-score [1] | composite z-score [2] | composite z-score [3] | composite z-score [4] | composite z-score [5] | composite z-score [6] | z-score [7] | composite z-score (Lefty1) | composite z-score [8] | z-score [9] | composite z-score [10] | z-score [11] | z-score [12] | z-score [13] | z-score [14] | composite z-score [15] | composite z-score [16] | composite z-score (Torsin-1A (Homo sapiens) [17]) | composite z-score (Torsin-1A (Homo sapiens) [18]) | composite z-score [19]
c1ccc(-c2cc3c(nc2-c2ccccc2)CCNC3)cc1 | -0.0778 | -0.716 | -0.0306 | 0.357 | -0.444 | 0.0533 | 0.631 | 0.0391 | 0.326 | -0.13 (inactive) | -0.2 | -0.207 (inactive) | 0.346 (inactive) | 0.291 (inactive) | -0.815 (inactive) | 0.0291 | 0.0228 | 0.175 | -0.256 | -0.193
CN1CCC(c2ccc(CO)cc2)=CC1C1CC1 (stereo not given) | -0.192 | -0.855 | 0.363 | -0.0825 | 0.231 | 0.0573 | 0.319 | 0.85 | -0.0579 | -0.866 (inactive) | -0.103 | -0.209 (inactive) | 0.656 (inactive) | 3.78 (inactive) | 0.54 (inactive) | -0.333 | -0.101 | 0.309 | 0.431 | 1.85
CCc1cc2c(nc1CC)CCN(CCC(C)=NOC)C2 | 3.12 | 0.422 | -0.128 | -0.15 | 1.24 | 0.294 | 0.268 | 0.861 | -0.141 | -0.773 (inactive) | 0.148 | -0.295 (inactive) | -1.01 (inactive) | 1.82 (inactive) | -0.26 (inactive) | 0.496 | -0.0645 | 1.23 | 1.57 | 1.05
CCOC(=O)[C@H]1CC=C2C(=O)Oc3ccc(Br)cc3[C@@H]21 | 0.819 | 1.27 | 1.87 | 0.474 | -1.1 | -1.3 | -0.896 | -1.66 | -0.0424 | 0.936 (inactive) | -0.707 | -0.87 (inactive) | -0.301 (inactive) | 0.0331 (inactive) | 34.1 (active) | 0.307 | -0.128 | 0.0083 | 0.127 | -0.968
C=C(CC1(CNP(=O)(c2ccccc2)c2ccccc2)CC1)c1ccccc1 | 0.679 | 0.626 | 0.0728 | 0.126 | -0.274 | -0.639 | 1.23 | -0.742 | 0.11 | 2.19 (inactive) | 0.0774 | -0.649 (inactive) | 0.366 (inactive) | -0.182 (inactive) | -0.418 (inactive) | -0.0187 | 0.102 | -0.27 | 0.449 | -1.31
CN1CCC(c2ccc(CO)cc2)=CC1c1cccs1 (stereo not given) | 0.399 | -0.668 | 0.903 | -0.28 | 0.699 | 0.0576 | 0.389 | 1.35 | 0.244 | -1.16 (inactive) | -0.113 | -1.33 (inactive) | 0.196 (inactive) | 2.8 (inactive) | 0.158 (inactive) | -0.511 | -0.154 | 0.175 | 0.367 | 1.7
COC(=O)C1(C)C=C2C(=C(C)C(=O)C2C)CN1 (stereo not given) | 0.207 | 0.111 | 0.885 | -1.52 | -0.0995 | -0.755 | -1.82 | -0.868 | -0.0605 | 2.34 (inactive) | -0.163 | 0.0631 (inactive) | -0.596 (inactive) | -0.182 (inactive) | 3.71 (inactive) | -0.164 | 0.0442 | 0.219 | -0.186 | -0.473
COC(=O)NCC=Cc1nc(CCC=CC(=O)O[C@H]2CC3CC(=O)O[C@@H](C=CCC(C)C)C[C@@H]4CC[C@H](C)[C@@H](C[C@@H](OC)C[C@H](C2)O3)O4)co1 | -0.106 | -1.42 | -0.422 | -1.2 | -0.822 | -0.43 | 1.88 | -0.422 | -0.777 | -0.0363 (inactive) | -0.335 | -3.73 (inactive) | 0.881 (inactive) | 0.106 (inactive) | -1.96 (inactive) | -0.875 | -0.159 | -0.429 | -0.653 | 0.0788
